Assays:
Conditions in all cases: concentration: 1 μM, replicates: in singlicate; n = 1
TLK2 = test system: TLK2
TNIK = test system: TNIK
TNK1 = test system: TNK1
TNK2 = test system: TNK2
TNNI3K = test system: TNNI3K
TRKA = test system: T1, TRKA
T1 construct: gene NTRK1

TRKB = test system: TRKB
TRKC = test system: T2, TRKC
T2 construct: gene NTRK3

TRPM6 = test system: TRPM6
TSSK1B = test system: TSSK1B
TSSK3 = test system: TSSK3
TTK = test system: TTK
TXK = test system: TXK
[1] = test system: TYK2(JH1domain-catalytic)
[2] = test system: TYK2(JH2domain-pseudokinase)
TYRO3 = test system: TYRO3
ULK1 = test system: ULK1
ULK2 = test system: ULK2
ULK3 = test system: ULK3
VEGFR2 = test system: T3, VEGFR2
T3 construct: gene KDR
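Further: KINOMEscan kinase panel screen.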

SMILES | %Inh (TLK2) | %Inh (TNIK) | %Inh (TNK1) | %Inh (TNK2) | %Inh (TNNI3K) | %Inh (TRKA) | %Inh (TRKB) | %Inh (TRKC) | %Inh (TRPM6) | %Inh (TSSK1B) | %Inh (TSSK3) | %Inh (TTK) | %Inh (TXK) | %Inh [1] | %Inh [2] | %Inh (TYRO3) | %Inh (ULK1) | %Inh (ULK2) | %Inh (ULK3) | %Inh (VEGFR2)
O=C(NCCCN1CCOCC1)c1cccc(Nc2nccc(Nc3ccc(Oc4ccccc4)cc3)n2)c1 [GW663929] | 21% | 3% | 66% | 19% | 74% | 8% | 0% | 0% | 52% | 0% | 10% | 21% | 0% | 30% | 44% | 5% | 1% | 2% | 11% | 13%
NS(=O)(=O)c1cccc(-c2ccc3ncc(N4CCOCC4)nc3c2)c1 [GSK1535721] | 8% | 34% | 0% | 2% | 14% | 37% | 0% | 5% | 0% | 0% | 6% | 6% | 0% | 0% | 31% | 0% | 0% | 0% | 2% | 10%
COc1ccc(Nc2nccc(N3CCC(NC(=O)Nc4cc(C)ccc4C)C3)n2)cc1 (centres unmarked) [GSK1379741] | 0% | 0% | 0% | 9% | 0% | 0% | 0% | 22% | 32% | 13% | 9% | 0% | 0% | 0% | 23% | 0% | 15% | 0% | 12% | 0%
COc1ccc(COc2cc(-n3cnc4ccccc43)sc2C(N)=O)cc1 [GSK1024304] | 0% | 51% | 8% | 3% | 0% | 0% | 0% | 19% | 4% | 0% | 17% | 6% | 20% | 4% | 0% | 0% | 15% | 0% | 0% | 0%
CSc1ccc(-c2cc3ncnc(SCC(=O)O)c3s2)cc1 | 0% | 3% | 57% | 14% | 0% | 0% | 0% | 0% | 0% | 0% | 0% | 0% | 0% | 0% | 0% | 0% | 0% | 8% | 0% | 0%
Cc1ccc(NC(=O)c2ccnc(N3CCN(C)CC3)c2)cc1-c1ccc(C(=O)NCC2CC2)cc1 [GW775604] | 0% | 0% | 34% | 0% | 0% | 0% | 0% | 0% | 0% | 0% | 0% | 0% | 0% | 100% | 0% | 0% | 0% | 100% | 0% | 0%
CN1c2ccc(CNc3ccc(F)cc3)cc2-c2c(cnn2C)S1(=O)=O | 0% | 9% | 12% | 0% | 0% | 0% | 0% | 0% | 0% | 0% | 0% | 0% | 0% | 0% | 0% | 0% | 0% | 0% | 0% | 0%
